In PubChem BioAssay:
“And” between values parts separate entries of the source, which are not always exact repeats. Identical values can stand only once. Values without a mark were called inactive. No rule for the calls is given here.

Experiments:
[1] = tested on: Aerobactin synthetase IucA (Klebsiella pneumoniae hvKP1); assay: Biochemical IucA enzyme inhibition primary screen of the Spectrum library (AID 1346200); conditions: malachite green pyrophosphate, A620, at 8 µM, stronger effect = lower value;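 also: 100% = wells without compound and 0% = wells lacking enzyme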
[2] = tested on: Aerobactin synthetase IucA (Klebsiella pneumoniae, hypervirulent); assay: IucA enzyme inhibition, biochemical, LOPAC library, absorbance readout (AID 1346212); conditions: IucA enzyme assay, absorbance (OD) readout; stronger effect = lower value; concentration not given here;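 also: 100% = no compound wells and 0% = no enzyme wells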

Row | Compound | activity remaining [1] [%] | remaining activity [2]
1 | NCCCS(=O)(=O)O | 104 | 111%
2 | CCOC(=O)C1=C[C@]2(CC)CCCN3CCc4c(n1c1ccccc41)[C@@H]32 | 108 | 100%
3 | N[C@@H](C(=O)N[C@@H]1C(=O)N2C(C(=O)O)=C(Cl)CS[C@H]12)c1ccccc1 | 103 | 120%
4 | Cc1cc(C(C)(C)C)c(O)c(C)c1CC1=NCCN1 | 114 | 117%
5 | OCCN1CCN(CCCN2c3ccccc3Sc3ccc(C(F)(F)F)cc32)CC1 | 125 | 93.9%
6 | COC(=O)[C@H]1[C@H]2C[C@H]3c4[nH]c5ccccc5c4CCN3C[C@H]2CC[C@@H]1O | 107 | 95.4%
7 | CC(C)(C)NCC(O)c1ccc(O)c(CO)c1 (stereo not given) | 110 | 121% and 104%
8 | CCN(CC)CCNC(=O)c1ccc(N)cc1 | 95.4 | 96.2%
9 | NC(N)=NCCCCN=C(N)N | 119 | 90.7%
10 | OC(CCN1CCCCC1)(c1ccccc1)C1CC2C=CC1C2 (stereo not given) | 87.7 | 116%
11 | CC(=O)OCC1=C(C(=O)O)N2C(=O)[C@@H](NC(=O)Cc3cccs3)[C@H]2SC1 | 109 | 117%
12 | COC(=O)[C@H]1[C@H]2C[C@@H]3c4[nH]c5cc(OC)ccc5c4CCN3C[C@H]2C[C@@H](OC(=O)c2cc(OC)c(OC)c(OC)c2)[C@@H]1OC | 109 | 102%
13 | CC(=O)CCCCn1c(=O)c2c(ncn2C)n(C)c1=O | 82.4 | 123%
14 | FC(F)(F)c1ccccc1-n1ccnc1 | 85.9 | 102%
15 | O=C(O)C1=CCCNC1 | 98.7 | 96.8%
16 | Cc1c(OCC(F)(F)F)ccnc1CS(=O)c1nc2ccccc2[nH]1 (stereo not given) | 121 | 111%
17 | CCc1cccc2c3c([nH]c12)C(CC)(CC(=O)O)OCC3 (stereo not given) | 116 | 116%
18 | NC(=O)NO | 121 | 117%
19 | CN(C)C(=O)C(CCN1CCC(O)(c2ccc(Cl)cc2)CC1)(c1ccccc1)c1ccccc1 | 113 | 114%
20 | CN[C@H](CC(=O)O)C(=O)O | 118 | 118%

Row | Compound | activity remaining [1] [%] | remaining activity [2]
21 | CC[N+](CC)(CC)CCOc1cccc(OCC[N+](CC)(CC)CC)c1OCC[N+](CC)(CC)CC | 96.2 | 111%
22 | C[N+](C)(C)CCOC(N)=O | 93.2 | 119%
23 | CC1=NS(=O)(=O)c2cc(Cl)ccc2N1 | 107 | 105%
24 | CC1COc2c(N3CCN(C)CC3)c(F)cc3c(=O)c(C(=O)O)cn1c23 (stereo not given) | 92.3 | 118%
25 | O=C(CCCN1CCC(O)(c2ccc(Cl)cc2)CC1)c1ccc(F)cc1 | 117 | 100%
26 | CN(C)[C@@H]1C(=O)C(C(N)=O)=C(O)[C@@]2(O)C(=O)C3=C(O)c4c(O)ccc(Cl)c4[C@@H](O)[C@H]3C[C@@H]12 | 97 | 92.3%
27 | CN(C)CCC=C1c2ccccc2CCc2ccccc21 | 110 | 106%
28 | NC1(C(=O)O)CC1 | 94.3 | 88.1%
29 | CN1C(=O)CC[C@H]1c1cccnc1 | 101 | 122%
30 | C[C@](N)(Cc1ccc(O)c(O)c1)C(=O)O | 121 | 113%
31 | CN(C)CCOC(C)(c1ccccc1)c1ccccn1 (stereo not given) | 104 | 101%
32 | CCCN1C[C@H](CSC)C[C@@H]2c3cccc4[nH]cc(c34)C[C@H]21 | 120 | 95.5%
33 | Nc1c2c(nc3ccccc13)CCCC2 | 118 | 119%
34 | O=C1NC(=O)C(c2ccccc2)(c2ccccc2)N1 | 122 | 124% and 101%
35 | Fc1ccc([C@@H]2CCNC[C@H]2COc2ccc3c(c2)OCO3)cc1 | 108 | 121%
36 | CCn1nc(C(=O)O)c(=O)c2cc3c(cc21)OCO3 | 112 | 111%
37 | O=C(O)c1cc(=O)c2c(Cl)cc(Cl)cc2[nH]1 | 103 | 110%
38 | NC(=NCc1ccccc1)NC(=O)c1nc(Cl)c(N)nc1N | 78.3 | 94.8%
39 | O=C(O)c1cccnc1Nc1cccc(C(F)(F)F)c1 | 117 | 115%
40 | CCN(CC)CCOC(=O)C1(C2CCCCC2)CCCCC1 | 125 | 92.7%
